Structures are written as SMILES. A number with no mark means an inactive call. For part of these data: Results with a measured potency or affinity are listed apart. Calls of active or inactive are those of the source. Unless noted, no rule for the calls is given here.

The nature of assay [1]: antimalarial activity against Dd2 strain (AID 2302;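 active = growth inhibition above 50% at the single 2 µM test dose, taken to imply half-maximal potency below 2 µM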;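 also: 0% = DMSO untreated growth and 100% = chloroquine plus artemisinin killed control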). To be noted: P. falciparum Dd2 in RBCs, LDH growth readout, 72 h; at 2 µM; hits give high values.
Assay [2] in a line: HepG2 cytotoxicity, primary screen, cytotoxicity control for P. falciparum antimalarial project, cell-based, ATP luminescence (AID 2303;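 active = inhibition above 50%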;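 also: 0% = DMSO wells and 100% = digitonin-killed cells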). To be noted: HepG2 viability, 24-48 h, at 10 µM, hits give high values.
The target in assay [3] is L-lactate dehydrogenase (Plasmodium falciparum (isolate CDC / Honduras)) (UniProt Q27743). The assay can be described thus: PfLDH activity inhibition – cell lysate, 3D7 strain, counter-screen for P. falciparum growth inhibition project (AID 2304).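 Also: 0% = vehicle and 100% = reference inhibitor.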 Conditions: P. falciparum 3D7 crude extract, LDH APAD/NBT absorbance; at 2 µM; hits give high values.
The nature of assay [4]: inhibition of 3D7 malaria parasite growth – strain 3D7 (AID 2306).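 Also: 0% = DMSO wells and 100% = chloroquine plus artemisinin control wells.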 Conditions: P. falciparum 3D7 erythrocytic growth, LDH absorbance, 72 h; at 2 µM; hits give high values.
Assay [5] addresses Calcium-dependent protein kinase 1 (Plasmodium falciparum (isolate 3D7)) (UniProt P62344). The assay can be described thus: PfCDPK1 kinase inhibitors, biochemical, TCAMS library (AID 1159585; cut-off not given, nearly all actives have IC50 up to about 0.98 µM;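 also: inhibitors leave more ATP so luminescence rises with inhibition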). To be noted: recombinant PfCDPK1, Kinase-Glo ATP depletion luminescence.
The target in assay [6] is Plasmodium falciparum protein kinase 6 (PK6, PF3D7_1337100) (UniProt Q8IDW1). Nature of the assay: PfPK6 kinase inhibitors, biochemical, TCAMS library (AID 1159586). Conditions: recombinant PfPK6, Kinase-Glo ATP depletion luminescence.
The target of assay [7] is Protein kinase 7 (PK7), Plasmodium falciparum 3D7 (PF3D7_0213400) (UniProt Q7YTF7). The assay can be described thus: inhibition of Plasmodium PK7 catalytic activity – biochemical, TCAMS antimalarial set, Kinase-Glo luminescence (AID 1159587). Conditions: recombinant PfPK7, Kinase-Glo ATP depletion luminescence.
The target in assay [8] is Calcium-dependent protein kinase 4 (Plasmodium falciparum (isolate 3D7)) (UniProt Q8IBS5). Nature of the assay: PfCDPK4 kinase inhibitors, biochemical, TCAMS library (AID 1159588; cut-off not given, nearly all actives have IC50 up to about 0.91 µM). Conditions: recombinant PfCDPK4, Kinase-Glo ATP depletion luminescence.
Calcium-dependent protein kinase 4 (Plasmodium falciparum (isolate 3D7)), sequence (Q8IBS5 whole entry, looked up): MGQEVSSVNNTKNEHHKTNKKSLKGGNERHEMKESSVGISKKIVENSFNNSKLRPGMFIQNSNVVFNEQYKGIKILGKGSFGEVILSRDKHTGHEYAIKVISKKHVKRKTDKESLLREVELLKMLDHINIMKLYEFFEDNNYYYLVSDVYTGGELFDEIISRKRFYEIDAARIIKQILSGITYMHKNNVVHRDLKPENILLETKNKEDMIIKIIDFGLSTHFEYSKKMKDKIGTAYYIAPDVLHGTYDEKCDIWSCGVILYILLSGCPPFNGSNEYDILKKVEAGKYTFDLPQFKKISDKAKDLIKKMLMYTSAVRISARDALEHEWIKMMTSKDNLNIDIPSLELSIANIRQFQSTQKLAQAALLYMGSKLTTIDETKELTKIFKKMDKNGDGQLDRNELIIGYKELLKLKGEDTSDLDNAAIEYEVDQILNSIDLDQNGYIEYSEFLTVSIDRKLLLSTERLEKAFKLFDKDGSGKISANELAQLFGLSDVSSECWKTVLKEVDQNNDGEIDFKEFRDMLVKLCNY

Calcium-dependent protein kinase 1 (Plasmodium falciparum (isolate 3D7)), sequence (P62344 whole entry, looked up): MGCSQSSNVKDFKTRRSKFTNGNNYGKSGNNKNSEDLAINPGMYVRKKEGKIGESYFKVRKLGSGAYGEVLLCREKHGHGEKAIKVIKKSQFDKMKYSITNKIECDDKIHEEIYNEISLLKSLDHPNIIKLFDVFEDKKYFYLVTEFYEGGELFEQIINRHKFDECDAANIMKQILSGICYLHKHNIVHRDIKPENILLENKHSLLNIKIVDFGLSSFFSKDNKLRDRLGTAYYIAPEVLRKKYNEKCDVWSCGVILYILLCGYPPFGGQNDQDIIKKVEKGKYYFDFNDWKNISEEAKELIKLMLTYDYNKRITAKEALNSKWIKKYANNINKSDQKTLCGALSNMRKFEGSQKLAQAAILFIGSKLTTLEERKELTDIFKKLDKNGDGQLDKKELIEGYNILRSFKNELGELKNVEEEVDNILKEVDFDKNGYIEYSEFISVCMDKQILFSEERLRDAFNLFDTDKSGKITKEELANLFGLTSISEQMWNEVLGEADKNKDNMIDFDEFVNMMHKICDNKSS
Protein kinase 7 (PK7), Plasmodium falciparum 3D7 (PF3D7_0213400), sequence (Q7YTF7 1-343): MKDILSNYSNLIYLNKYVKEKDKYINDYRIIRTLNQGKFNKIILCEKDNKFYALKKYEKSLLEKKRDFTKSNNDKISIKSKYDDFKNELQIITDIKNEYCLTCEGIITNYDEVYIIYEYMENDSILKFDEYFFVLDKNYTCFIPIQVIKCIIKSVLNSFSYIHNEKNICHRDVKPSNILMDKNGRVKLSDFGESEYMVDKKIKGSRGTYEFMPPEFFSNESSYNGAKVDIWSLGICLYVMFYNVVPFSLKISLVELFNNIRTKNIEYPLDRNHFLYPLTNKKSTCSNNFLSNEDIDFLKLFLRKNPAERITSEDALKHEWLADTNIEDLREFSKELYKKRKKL
Plasmodium falciparum protein kinase 6 (PK6, PF3D7_1337100), sequence (Q8IDW1 1-305): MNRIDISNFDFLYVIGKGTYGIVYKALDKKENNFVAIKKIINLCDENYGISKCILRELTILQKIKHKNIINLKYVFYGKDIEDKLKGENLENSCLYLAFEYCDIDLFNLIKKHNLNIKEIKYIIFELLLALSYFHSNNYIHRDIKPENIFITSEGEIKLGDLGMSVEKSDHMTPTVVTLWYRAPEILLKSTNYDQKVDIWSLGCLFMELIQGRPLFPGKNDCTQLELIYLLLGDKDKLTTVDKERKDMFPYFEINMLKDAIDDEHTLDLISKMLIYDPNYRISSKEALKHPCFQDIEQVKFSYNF
L-lactate dehydrogenase (Plasmodium falciparum (isolate CDC / Honduras)), sequence (Q27743 whole entry, looked up): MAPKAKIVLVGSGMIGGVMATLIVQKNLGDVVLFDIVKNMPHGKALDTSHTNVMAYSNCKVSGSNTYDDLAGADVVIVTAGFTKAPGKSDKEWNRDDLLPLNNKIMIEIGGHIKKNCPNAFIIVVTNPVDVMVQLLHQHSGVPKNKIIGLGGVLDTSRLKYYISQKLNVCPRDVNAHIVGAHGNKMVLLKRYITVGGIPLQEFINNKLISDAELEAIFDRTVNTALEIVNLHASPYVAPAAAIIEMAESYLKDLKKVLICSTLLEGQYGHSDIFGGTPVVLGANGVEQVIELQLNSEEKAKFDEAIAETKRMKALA

Take `FC(F)(F)Oc1cccc(CNc2noc(-c3sccc3Br)n2)c1`: the growth inhibition in assay [1] was 97% (active); in assay [4], 100% (active). The inhibition is 0% in assay [2] and -3% in assay [3]. The result in assay [5], in assay [6], in assay [7] and in assay [8] was inactive.
As to `O=C(Nc1ccc2c(c1)CCN2C1CCN(Cc2ccc(O)cc2)C1)c1ccco1` (centres undefined), the growth inhibition in assay [1] was 63% (active); in assay [4], 97% (active). The values for the inhibition in assay [2] and in assay [3] were 0% and -2%, respectively. In addition, the result in assay [5], in assay [6], in assay [7] and in assay [8] was inactive.
`Cc1cc(-c2cccc(CNC3CCN(C)CC3)c2)ccc1S(=O)(=O)NCc1ccccc1`: the growth inhibition is 90% (active) in assay [1] and 99% (active) in assay [4]. The inhibition in assay [2] was 53% (active); in assay [3], 4%. Moreover, the result in assay [5], in assay [6], in assay [7] and in assay [8] was inactive.
As for `Fc1ccc2nc(-c3ccc(-c4cccc(CN5CCN(c6ccncc6)CC5)c4)cc3)[nH]c2c1`, the figures for the growth inhibition in assay [1] and in assay [4] were 101% (active) and 100% (active), respectively. The inhibition in assay [2] was 66% (active); in assay [3], -3%. The outcome in assay [5], in assay [6], in assay [7] and in assay [8] was inactive.
Regarding `COc1cc(Cc2cnc(N)nc2N)cc(OC(C)C)c1OC`, the growth inhibition in assay [1] was 15%; in assay [4], 91% (active). Moreover, the inhibition in assay [2] is 10%; in assay [3] it was 0%. For the same compound, the outcome in assay [5], in assay [6], in assay [7] and in assay [8] was inactive.
For `CCCCCC(C)C(C)c1cc(OC(N)=O)c2c(c1)OC(C)(C)C=C2c1ccncc1` (centres undefined), the growth inhibition in assay [1] was -1%; in assay [4] it was 96% (active). For the same compound, the figures for the inhibition in assay [2] and in assay [3] were 81% (active) and 0%, respectively. In addition, the result in assay [5], in assay [6], in assay [7] and in assay [8] was inactive.
On to `Cc1cccc2[nH]c(-c3ccc(-c4ccc(NC(=O)NCc5cccc(F)c5)cc4)cc3)nc12`, for which the growth inhibition in assay [1] was 12%; in assay [4], 97% (active). Further, the inhibition in assay [2] was 46%; in assay [3], 7%. For the same compound, the result in assay [5], in assay [6], in assay [7] and in assay [8] was inactive.
`CC(=O)CC(=O)N1CCN(c2ccccc2)CC1`: the growth inhibition is -6% in assay [1] and 85% (active) in assay [4]. Moreover, the inhibition is 54% (active) in assay [2] and -1% in assay [3]. Moreover, the result in assay [5], in assay [6], in assay [7] and in assay [8] was inactive.
On to `CCN(CC)CCNC(=O)/C(=C/C=C/c1cc2cc(Cl)c(Cl)cc2[nH]1)OC`, for which the growth inhibition in assay [1] was 31%; in assay [4] it was 88% (active). Also, the inhibition was 30% in assay [2] and -4% in assay [3]. In addition, the outcome in assay [5], in assay [6], in assay [7] and in assay [8] was inactive.
Turning to `C[C@H](Cc1ccc(C(=O)OC(c2ccccc2)c2ccccc2)cc1)NC[C@H](O)c1ccccc1`, the results for the growth inhibition in assay [1] and in assay [4] were 98% (active) and 100% (active), respectively. For the same compound, the figures for the inhibition in assay [2] and in assay [3] were 83% (active) and -3%, respectively. Further, the result in assay [5], in assay [6], in assay [7] and in assay [8] was inactive.
`Cc1c(-c2ccc(C(=O)NC3CC(C)(C)NC(C)(C)C3)cc2)[nH]c2cc(Cl)c(Cl)cc12`: the growth inhibition is 68% (active) in assay [1] and 98% (active) in assay [4]. Moreover, the inhibition in assay [2] was 34%; in assay [3] it was 0%. Also, the outcome in assay [5], in assay [6], in assay [7] and in assay [8] was inactive.
Take `CN1CCN(c2ccc(-c3cc(-c4ccncc4)c(-c4ccc(Cl)c(O)c4)o3)cc2)CC1`: the results for the growth inhibition in assay [1] and in assay [4] were 98% (active) and 101% (active), respectively. Also, the inhibition in assay [2] is -13%; in assay [3] it was -4%. In addition, the outcome in assay [5], in assay [6], in assay [7] and in assay [8] was inactive.
Regarding `Cc1cc(CNCCCCCCCNCc2ccc(Cl)cc2)ccc1O`, the growth inhibition in assay [1] is 0%; in assay [4], 97% (active). The values for the inhibition in assay [2] and in assay [3] were 13% and -4%, respectively. Further, the result in assay [5], in assay [6], in assay [7] and in assay [8] was inactive.
Take `N#Cc1c(-c2ccccc2)cn2c1[nH]c(=O)c1ccccc12`: the figures for the growth inhibition in assay [1] and in assay [4] were 95% (active) and 92% (active), respectively. Further, the inhibition was -1% in assay [2] and 1% in assay [3]. Also, the outcome in assay [5], in assay [6], in assay [7] and in assay [8] was inactive.
As to `Cc1cc(Nc2ccc(C)c(Cl)c2)n2nc(C(F)(F)F)nc2n1`, the growth inhibition in assay [1] was 97% (active); in assay [4], 98% (active). The inhibition in assay [2] and in assay [3] was 2% throughout. The outcome in assay [5], in assay [6], in assay [7] and in assay [8] was inactive.
As for `O=C(Nc1ccc(-c2csc3nccn23)cc1)c1ccc(Cl)cc1`, the figures for the growth inhibition in assay [1] and in assay [4] were 50% (active) and 100% (active), respectively. For the same compound, the inhibition in assay [2] was 54% (active); in assay [3], -5%. For the same compound, the result in assay [5], in assay [6], in assay [7] and in assay [8] was inactive.
As for `Cc1ccc(C2(C)CC(C)(C)N(C(=O)COc3ccc4ccccc4c3)c3ccccc32)cc1` (centres undefined), the growth inhibition in assay [1] was 98% (active); in assay [4] it was 100% (active). The figures for the inhibition in assay [2] and in assay [3] were 0% and -2%, respectively. Further, the outcome in assay [5], in assay [6], in assay [7] and in assay [8] was inactive.
Consider `COc1cc(NC(=O)N2CCc3ccc(OCCN(C(C)C)C(C)C)cc32)cc(C(F)(F)F)c1`, for which the growth inhibition was 97% (active) in assay [1] and 102% (active) in assay [4]. The inhibition in assay [2] is 6%; in assay [3], 3%. Moreover, the result in assay [5], in assay [6], in assay [7] and in assay [8] was inactive.
